From PubChem BioAssay AID651956 (Broad Institute, 2012)
Entries with a potency or affinity are not part of this list. Records with an inconclusive call do not appear. Calls of active or inactive are those of the source.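 How the source made its calls: active means in every test run, a fitted half-maximal concentration for signal decrease at or below twice the highest tested concentration; inconclusive means runs disagree, flat 30 to 70% decrease, or poor fit; inactive means the rest.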

Assay: miR-122 activators in hepatoma reporter cells, dose response, cell-based, Huh7 psiCHECK-miR122, Renilla luciferase, cherry-picked (AID 651956);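 further: Renilla luciferase from a miR-122 sensor reporter so lower signal means miR-122 activation; 0% = median neutral control wells and -100% = median positive control wells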
Details: 48 h; series mostly up to 35 µM; activity change, negative = signal decrease: at the top concentration

Activity change, negative = signal decrease, inactive:
O=C(Cn1c(=O)c2ccccc2n(CC(=O)N2CCCCC2)c1=O)N1CCCCC1 -13.5%
CN1C(=O)c2cc(NC(=O)c3cccs3)ccc2OC[C@@H]2O[C@H](CC(=O)NCC(F)(F)F)CC[C@H]21 -19.1%
CCCNC(=O)C[C@H]1CC[C@@H]2[C@H](COc3ccc(NS(=O)(=O)c4ccccc4C)cc3C(=O)N2C)O1 40.6%
CCC(=O)N1[C@H](CN(C(C)C)S(C)(=O)=O)[C@@H](c2ccccc2)[C@@H]1CO -31.1%
COCC(=O)N1[C@H](CO)[C@H]2c3ccccc3N(C(=O)c3ccccc3F)C[C@H]21 -11%
CC(C)NC(=O)Nc1ccc2c(c1)C(=O)N(C)[C@@H]1CC[C@@H](CC(=O)NCC(F)(F)F)O[C@@H]1CO2 117%
COCC(=O)N(C)C[C@@H]1[C@H](c2ccc(-c3ccccc3)cc2)[C@@H](CO)N1C(C)=O -23.3%
Cc1ccc(OCCN2CCN(c3ncnc4sc(C)c(C)c34)CC2)cc1 -40.6%
CC(C)NC(=O)N1C[C@@H]2[C@H](c3ccccc31)[C@@H](CO)N2C(=O)c1cccnc1 -18.4%
O=C(Nc1ncc(Cc2cccc(C(F)(F)F)c2)s1)c1ccc(-c2cccc([N+](=O)[O-])c2)o1 -14.5%
CCCCN1C=C(C(=O)OC)C(c2ccccc2C(F)(F)F)C(C(=O)OC)=C1 40.1%
COc1ccc(C(NC(C)=O)c2cc(Cl)c3cccnc3c2O)cc1 (stereo not given) -26.7%
CCCNC(=O)C[C@@H]1CC[C@@H]2[C@@H](COc3ccc(NC(=O)Nc4ccccc4F)cc3C(=O)N2C)O1 -17%
CN1C(=O)c2cc(NC(=O)c3cccs3)ccc2OC[C@H]2O[C@@H](CC(=O)NCCN3CCCCC3)CC[C@H]21 17.9%
COc1ccc(CC(NC(C)=O)C(=O)N2CCN(C(=O)N(C(C)C)C(C)C)CC2)cc1 (stereo not given) 13.5%
C/C=C/c1ccc([C@@H]2[C@@H](CO)N[C@@H]2CN(CC)C(=O)CN2CCOCC2)cc1 52.7%
COCC(=O)NC[C@@H]1[C@H](c2ccc(C3=CCCC3)cc2)[C@@H](CO)N1C(=O)C1CC1 100%
COc1ccc(C(C#N)Nc2ccc(C)cc2)cc1 (stereo not given) -33.2%
C/C=C/c1ccc([C@@H]2[C@@H](CO)N(S(C)(=O)=O)[C@H]2CN(C)C(=O)CC)cc1 -44.8%
CNC(=O)C[C@@H]1CC[C@@H]2[C@H](COc3ccc(NC(=O)c4cccc(OC)c4)cc3C(=O)N2C)O1 16.2%
CC(=O)Nc1ccc(-c2cc(-c3ccc(NC(C)=O)cc3)nc(-c3ccc(NC(C)=O)cc3)n2)cc1 63.9%
CC(=O)N(C)C[C@@H]1[C@@H](c2ccccc2)[C@H](CO)N1C(=O)C1CCC1 -15.8%
COCC(=O)Nc1ccc2c(c1)C(=O)N(C)[C@@H]1CC[C@H](CC(=O)NCCCN(C)C)O[C@H]1CO2 -2.91%
CN(C[C@H]1N[C@@H](CO)[C@@H]1c1ccc(C2=CCCC2)cc1)C(=O)c1ccccn1 209%

outcome, inactive:
CN1C(=O)c2cc(NC(=O)c3cccc(F)c3)ccc2OC[C@@H]2O[C@H](CC(=O)NC3CCC3)CC[C@@H]21
